Luc counter = counter-screen: inhibitors of Kinase-Glo firefly luciferase | Potency, µM (top dose mostly 38.3 µM), inactives show at the top dose activity change, negative = inhibition, usual class: inhibitors | AID 1379 | 200,000 tested, 0.28% active | Q27757 | Kinase-Glo luciferase, ATP luminescence, 8 min; also: % is scaled to controls: 0 for no effect and ±100 for the full control effect; nearly all actives have a fitted effect of over 60% in size
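Inhibition of Kinase-Glo luciferase light generation was assessed at 10 uM ATP in pH 7.2 imidazole buffer, with luminescence measured after eight minutes at ambient temperature.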
Rab9 promoter act = activators of Rab9 promoter; Huh7 Rab9 promoter-luciferase reporter, luminescence, 24 h; Potency, µM (doses to about 9.22 µM), inactives show top-dose activation, negative = inhibition, hits mostly activators; 320,000 tested, 2.8% active; AID 485297; also: % of control where 0% means no effect; nearly all actives have a fitted effect of over 60% in size
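Rab9 promoter-driven luciferase in stably transfected Huh7 cells; 1500 cells/well rested 2 h, exposed to compound in DMSO for 24 h at 37 °C, 5% CO2. Luminescence read 10 min after adding luciferase reagent at ambient temperature.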
ELG1 genotox = inducers of genotoxicity in HEK293T ELG1-luciferase cells; HEK293T ELG1-luciferase reporter, luminescence, 16 h; Potency, µM (highest dose often 46 µM), for the others: at the top dose activity change, positive = activation, most hits filed as activators; 330,000 tested, 1.3% active; also: % of control where 0% means no effect; nearly all actives have a fitted effect of over 60% in size
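ELG1-luciferase HEK293T cells, 2,000/well; compound pinned in; 16 hr, 37 °C, 5% CO2; ONE-Glo, 30 min RT; luminescence on CCD imager.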
FLuc modulator = inhibits or activates purified firefly luciferase, miR-21 counter-screen | purified FLuc, Km substrates, luminescence inhibition | 360,000 tested, 6.9% active | Potency, µM (series often up to 57.5 µM), for the others: at the highest dose activity change, negative = inhibition, actives largely listed as inhibitors | P08659;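 also: plate controls were vehicle for no effect and reference inhibitor for full effect; nearly all actives have a fitted effect of over 55% in size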
Target sequence (P08659 whole entry, looked up): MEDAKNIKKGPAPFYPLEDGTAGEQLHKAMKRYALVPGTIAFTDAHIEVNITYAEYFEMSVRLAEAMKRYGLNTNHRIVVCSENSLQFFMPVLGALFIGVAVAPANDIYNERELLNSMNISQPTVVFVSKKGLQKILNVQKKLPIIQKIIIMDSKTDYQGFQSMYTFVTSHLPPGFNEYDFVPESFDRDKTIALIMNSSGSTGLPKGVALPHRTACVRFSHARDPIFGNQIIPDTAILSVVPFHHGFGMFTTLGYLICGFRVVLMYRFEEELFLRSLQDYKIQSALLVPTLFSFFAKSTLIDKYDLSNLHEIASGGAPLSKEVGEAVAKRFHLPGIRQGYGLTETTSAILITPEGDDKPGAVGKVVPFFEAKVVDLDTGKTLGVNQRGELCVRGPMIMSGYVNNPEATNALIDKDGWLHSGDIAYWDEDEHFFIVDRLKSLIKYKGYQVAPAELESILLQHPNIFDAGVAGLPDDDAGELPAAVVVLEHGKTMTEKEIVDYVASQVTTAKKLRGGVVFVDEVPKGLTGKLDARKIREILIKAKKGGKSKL
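Biochemical qHTS of compounds, final roughly 60 µM downward over six points, against 10 nM purified firefly luciferase using Km concentrations of substrates (10 uM D-luciferin, 10 uM ATP) in Tris acetate pH 7.5 buffer; luminescence output.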
SMN2 splice enh = increases expression of the SMN2 splice variant; HEK293 SMN2-luciferase splicing reporter, luminescence, 30-36 h; Potency, µM (doses to about 46.1 µM), for the others: top-dose activity change, positive = activation, most hits filed as activators; 210,000 tested, 2.8% active; AID 1458; also: % of control where 0% means no effect; nearly all actives have a fitted effect of over 55% in size
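HEK293 cells carry an SMN2 minigene-luciferase reporter in which exon 7 inclusion puts luciferase in frame. Cells were seeded at 2000 cells/well, attached for 10-12 hours, then exposed to compounds for 30-36 hours at 37C before ONE-Glo luminescence.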
NPC1 promoter act = activators of NPC1 promoter; Huh7 NPC1 promoter luciferase reporter, 24 h; Potency, µM (highest dose often 9.22 µM), for inactives: top-dose activation, hits mostly activators; 320,000 tested, 2.4% active; also: % of control where 0% means no effect; nearly all actives have a fitted effect of over 60% in size
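Luminescence from an NPC1 promoter-driven luciferase reporter in stably transfected Huh7 cells was measured after 24 h compound treatment at 37 °C, followed by 10 min ambient incubation with luciferase detection reagent.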
An asterisk follows results filed as active; [ ] = another dose, or the depositor's remark. Sampled rows, rich in hits. Any-hit rate of the full collection: about 7.3%. Calls follow the shape of the dose curve; as a rule, active = well fitted curve in the direction sought with a large enough effect; inconclusive = small, poorly fitted or top-dose-only effect, or another doubt; inactive = no such curve, though single readings can be large; an effect the other way counts as inactive or inconclusive. Potency is read from the fitted curve at half-maximal effect.

Screening C/C(=N\OC(=O)c1ccc(F)cc1)c1sc(-c2ccccc2)nc1C returned Luc counter -4.7%, Rab9 promoter act 1.58µM*, ELG1 genotox inconclusive, FLuc modulator 4.8%, SMN2 splice enh 20µM* and NPC1 promoter act 2µM*.
Screening COC(=O)c1ccc(-c2nc(-c3cccs3)no2)cc1 returned Luc counter inconclusive, Rab9 promoter act inconclusive, ELG1 genotox 0.366µM*, FLuc modulator 0.151µM*, SMN2 splice enh 10.3% and NPC1 promoter act 0.316µM*.
Screening COc1ccc(S(=O)(=O)N(CC(=O)NC(C)c2ccccc2)c2ccc(C)cc2)cc1OC (configuration not stated) returned FLuc modulator -2.6% and SMN2 splice enh 2.1%.
For COc1ccc(NC(=O)c2ccc3c(c2)OCO3)cc1 the results were Rab9 promoter act 0.631µM*, ELG1 genotox 5.17µM*, FLuc modulator 3.38µM* and NPC1 promoter act 1.12µM*.
O=C(N/N=C/c1ccoc1)c1ccc(Br)cc1 was read as Rab9 promoter act 14.8%, ELG1 genotox 17.9%, FLuc modulator 15.1µM* and NPC1 promoter act 6.4%.
Screening COC(=O)Cc1nnc(NC(=O)c2ccccc2)s1 returned Rab9 promoter act 3.7%, ELG1 genotox 7.7%, FLuc modulator -15.7% and NPC1 promoter act 5.5%.
COc1ccc(Cc2nc3ccc(C(=O)NCCc4ccccc4)cc3o2)cc1 was read as FLuc modulator 3.8%.
For COCCCNC(=O)CCCCn1c(=O)c2ccccc2n(CC(=O)Nc2ccc(C)cc2C)c1=O the results were FLuc modulator -4.0% and SMN2 splice enh 0.0%.
Oc1ccc(/C=N/N2CCOCC2)c(O)c1O was read as Luc counter -12.2%, Rab9 promoter act 6.1%, ELG1 genotox -14.2%, FLuc modulator inconclusive, SMN2 splice enh 8.8% and NPC1 promoter act -4.2%.
`C=CCn1c(=S)[nH]c2ccc(Br)cc2c1=O` gave Luc counter 3.1%, Rab9 promoter act -4.2%, ELG1 genotox -13.9%, FLuc modulator 2.1%, SMN2 splice enh -6.5% and NPC1 promoter act -0.2%.
Screening COc1ccccc1CCN1COc2c(cc3c(C)c(C)c(=O)oc3c2C)C1 returned FLuc modulator -2.3% and SMN2 splice enh 38.0%.
For Fc1ccc(CNc2cc(-c3ccccc3)nc3nncn23)cc1 the results were FLuc modulator 5.1% and SMN2 splice enh -18.6%.
`CCOc1ccc2nc(N3CCCC(C(=O)Nc4ccc(OC)cc4)C3)sc2c1` (configuration not stated) gave FLuc modulator 1.51µM* and SMN2 splice enh 21.8%.
`COC(=O)Nc1nnc(-c2ccccc2Cl)s1` gave Luc counter 0.5%, Rab9 promoter act 29.5%, ELG1 genotox 23.1µM*, FLuc modulator 10.7µM*, SMN2 splice enh inconclusive and NPC1 promoter act inconclusive.
`CCC/C=C(\CCC)C(NC(=O)C(C)(C)C)c1ccc(C(=O)OC)cc1` (configuration not stated) gave Luc counter -4.3% and SMN2 splice enh -21.5%.
For O=[N+]([O-])c1cc(/C=N/Nc2nc(N3CCCCC3)nc(N3CCCCC3)n2)ccc1O the results were Luc counter -2.6%, Rab9 promoter act 0.9%, ELG1 genotox 2.2%, FLuc modulator 15.1µM*, SMN2 splice enh inconclusive and NPC1 promoter act -2.5%.
`O=C(NN=C1CCCCCC1)c1c[nH]c2ccccc12` gave Luc counter -1.0%, Rab9 promoter act -1.3%, ELG1 genotox -1.3%, FLuc modulator 12µM*, SMN2 splice enh 7.1% and NPC1 promoter act 0.0%.
For CC(=O)NNc1nc2ccccc2s1 the results were Luc counter -2.1%, Rab9 promoter act 3.6%, ELG1 genotox -0.9%, FLuc modulator 3.5%, SMN2 splice enh -24.0% and NPC1 promoter act 1.2%.
COc1ccc(CCn2nc(C)c([N+](=O)[O-])c2C)cc1 was read as Rab9 promoter act 3.16µM*, ELG1 genotox 16.4µM*, FLuc modulator 12µM* and NPC1 promoter act 3.16µM*.
For CCOc1ccc(NCc2nc3ccccc3n2CCOc2ccccc2)cc1 the results were Luc counter -2.2%, Rab9 promoter act 25.3%, ELG1 genotox inconclusive, FLuc modulator 12µM*, SMN2 splice enh -42.6% and NPC1 promoter act inconclusive.
CC(NC(=O)/C(C#N)=C/c1cccs1)c1ccccc1 (configuration not stated) was read as Luc counter 3.8%, Rab9 promoter act -2.7%, ELG1 genotox -1.5%, FLuc modulator -5.6%, SMN2 splice enh -0.6% and NPC1 promoter act -1.8%.
`CCOc1ccc2nc(N3CCC(C(=O)N4CCN(c5ncccn5)CC4)CC3)sc2c1` gave Rab9 promoter act 17.4%, ELG1 genotox -0.5%, FLuc modulator 12µM* and NPC1 promoter act inconclusive.
CCOC(=O)CC(=O)c1[nH]c(C)c(C(=O)OCC)c1C was read as Luc counter 1.7%, Rab9 promoter act 10.8%, ELG1 genotox 13.7%, FLuc modulator inconclusive, SMN2 splice enh 12.6% and NPC1 promoter act 0.8%.
Cn1c(SCC(=O)c2ccccc2)nnc1-c1ccccn1 was read as Rab9 promoter act 3.55µM*, ELG1 genotox inconclusive, FLuc modulator 16.9µM* and NPC1 promoter act inconclusive.
COc1ccccc1-c1nc(S(=O)(=O)c2ccccc2)c(N2CCC(C)CC2)o1 was read as FLuc modulator 5.3% and SMN2 splice enh 5.0%.
`Cc1cc(C(=O)NCc2ccccc2C)c2c(C)nn(-c3cccc(F)c3)c2n1` gave FLuc modulator 3.9%.
Screening CCOC(=O)C1CCN(C(=O)CNC(=O)c2nn(-c3ccc(OC)c(Cl)c3)c(=O)c3ccccc23)CC1 returned Rab9 promoter act 20.9%, ELG1 genotox 1.5%, FLuc modulator 2.69µM* and NPC1 promoter act 24.5%.
Screening CCn1cc(/C=N/O)c(C)n1 returned Luc counter -2.4%, Rab9 promoter act 13.4%, ELG1 genotox -0.9%, FLuc modulator 5.5%[2.3 µM], SMN2 splice enh inconclusive and NPC1 promoter act -3.9%.
CCc1ccc(CN(C(=O)Nc2cccc(Cl)c2)c2ccccn2)cc1 was read as FLuc modulator -19.0%.
Cc1cc(C)c2c(N)c(-c3nc4ccccc4[nH]3)sc2n1 was read as Luc counter 2.4%, Rab9 promoter act 2.82µM*, ELG1 genotox inconclusive, FLuc modulator inconclusive, SMN2 splice enh 12.6µM* and NPC1 promoter act inconclusive.
Cc1ccccc1NC(=O)Nc1ccccc1C(=O)NCc1ccccc1 was read as Luc counter 0.4%, Rab9 promoter act 0.4%, ELG1 genotox -1.3%, FLuc modulator -13.9%, SMN2 splice enh 4.1% and NPC1 promoter act 1.9%.
CCC(=O)Nc1ccc2c(c1)ncn2-c1ccccc1OC was read as Luc counter -0.2%, Rab9 promoter act -1.5%, ELG1 genotox 1.6%, FLuc modulator -13.1%, SMN2 splice enh 4.1% and NPC1 promoter act 1.8%.
